HT1080 IDH1KD tx = kills HT-1080 cells with IDH1 knockdown; HT-1080 IDH1 knockdown viability, ATP luminescence, 48 h; Potency, µM (top dose mostly 46.1 µM), actives largely listed as cytotoxic; hit rate 2% among 360,000
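After a 2 h attachment period, IDH1KD HT-1080 cells took pin-transferred compound for 48 h at 37 °C; ATP-based luminescence after 10 min room-temperature reagent incubation reported viability.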
KB-V1 cytotox = kills drug-selected multidrug resistant KB-V1 cells | hit rate 3.4% among 400,000 | KB-V1 MDR cells viability, CellTiter-Glo, 72 h | Potency, µM (highest dose often 46.1 µM), usual class: cytotoxic; also: nearly all actives have a fitted effect of over 60% in size
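Cytotoxicity via CellTiter-Glo luminescence after 72 h compound exposure at 37 degrees C. Cells: drug-selected KB-V1 line, DMEM phenol-red free plus 10% FBS. Compounds tested at multiple concentrations; normalized data fitted to concentration-effect curves.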
KB-3-1 tox = KB-3-1 parental cell cytotoxicity; AID 1347075; Potency, µM (titrated, usually from 46.1 µM), most hits filed as cytotoxic; KB-3-1 viability, CellTiter-Glo ATP luminescence, 72 h; hit rate 1.4% among 400,000; also: nearly all actives have a fitted effect of over 60% in size
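Parental KB-3-1 adenocarcinoma cells in phenol-red-free DMEM with 10% FBS were pin-treated with compounds at several concentrations, incubated 72 h at 37 °C, and viability read by CellTiter-Glo luminescence; concentration-effect curves were fitted after normalization.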
MCF10A rereplic = induces DNA re-replication in MCF 10a normal breast cells; MCF 10A DNA re-replication, Hoechst nuclear intensity, 48 h; Potency, µM (titrated, usually from 46.1 µM), hits mostly activators; hit rate 2.9% among 350,000; AID 624296; also: nearly all actives have a fitted effect of over 50% in size
HT1080-NT tox = kills 2HG-producing HT-1080-NT fibrosarcoma cells; HT-1080-NT fibrosarcoma viability, CellTiter-Glo ATP luminescence, 48 h; hit rate 1.6% among 360,000; Potency, µM (titrated, usually from 46.1 µM), hits mostly cytotoxic; AID 686970;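 also: NT is the 2HG producing partner of a matched IDH1 knockdown line; nearly all actives have a fitted effect of over 55% in size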
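HT-1080-NT; 750 cells/well; 5% FBS RPMI; 48 h compound, 37 degrees C; CellTiter-Glo luminescence; curve fitting and curve-class assignment.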
SW480 rereplic = inducers of DNA re-replication in SW480 colon cancer cells; SW480 DNA re-replication, Hoechst DNA content imaging, 48 h; Potency, µM (titrated, usually from 46.1 µM), usual class: activators; hit rate 1.8% among 340,000; also: nearly all actives have a fitted effect of over 55% in size
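Hoechst fluorescence of nuclei (405 nm excitation, 500-530 nm emission) measured by plate-scanning imager after 48 hr compound exposure at 37 C; re-replication scored as increased number of nuclei with elevated intensity.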
A number is an active result; – = inactive; ? = inconclusive; · = no result given; [ ] = another dose, or the depositor's remark. This is a sample that favours compounds with a hit; in the whole collection about 7.9% have one here. Calls follow the shape of the dose curve; as a rule, active = well fitted curve in the direction sought with a large enough effect; inconclusive = small, poorly fitted or top-dose-only effect, or another doubt; inactive = no such curve, though single readings can be large; an effect the other way counts as inactive or inconclusive.

SMILES	HT1080 IDH1KD tx	KB-V1 cytotox	KB-3-1 tox	MCF10A rereplic	HT1080-NT tox	SW480 rereplic
CCOC(=O)c1ccc(NC(=O)CCn2ccc(C)n2)cc1	·	–	–	·	·	·
COc1cc(-c2nnc3sc(C4CCCCC4)nn23)cc(OC)c1OC	–	18µM	?	21µM	–	–
CC1CCN(S(=O)(=O)c2ccc3c(c2)c(=O)c(C(=O)NCc2ccc(Cl)cc2)cn3C)CC1	·	–	–	·	·	·
Cc1cc(C)c(C#N)c(SCc2ccc(F)cc2)n1	–	?	–	–	–	–
Cc1ccc(C(=O)NC(=S)Nc2ccc(NC(=O)c3cccs3)cc2)cc1[N+](=O)[O-]	20.6µM	–	–	?	?	–
N#Cc1cccc(NC(=O)C2CCN(S(=O)(=O)c3ccc4[nH]c(=O)ccc4c3)CC2)c1	·	–	–	·	·	·
COc1ccccc1CNC(=O)COCc1cc(-c2cccs2)on1	·	–	–	·	·	·
CCC(C(=O)N1CCN(c2ccccc2OC)CC1)c1ccccc1 (stereo not given)	?	21µM	?	?	–	–
CC(C)n1c(=NC(=O)c2ccco2)c(C#N)cc2c(=O)n3ccccc3cc21	?	–	?	8.9µM	–	13µM
N/C(CCS(=O)(=O)c1ccc(Cl)cc1)=N\OC(=O)c1ccc(Cl)cc1	–	–	–	–	–	–
CC1=C(C(=O)Nc2ccc(C)cc2C)C(c2ccccc2F)n2nc(SCC(=O)c3ccc(C)cc3)nc2N1 (stereo not given)	·	?	–	·	·	·
COc1ccccc1N1CCN(C(=O)c2ccc3ncsc3c2)CC1	8.2µM	11.6µM	5.17µM	20.6µM	11.6µM	16.4µM
Cc1cccc(/C=N/NC(=O)c2cc(-c3cccnc3)nc3c2c(C)nn3-c2ccccc2)c1	–	14.6µM	–	?	–	–
COc1cc2nc(N3CCN(C)CC3)nc(NC3CCN(C)CC3)c2cc1OC	–	·	·	·	–	·
CC(=O)N1N=C(c2ccco2)CC1c1ccco1 (stereo not given)	–	–	–	–	–	–
Cc1ccc2nc3c(c(Nc4ccc(O)cc4)c2c1)CCC3	–	–	–	?	–	?
CN(C)S(=O)(=O)c1cccc(NC(=O)c2ccccc2SCC(=O)N2CCCC2)c1	–	?	–	·	–	·
OC(CNC1CCCCCC1)COc1cccc2ccccc12 (stereo not given)	?	21µM	?	–	21µM	18µM
O=S(=O)(/N=C(/Nc1cccc2ccccc12)c1ccccc1)c1cccs1	–	–	?	–	–	–
Cn1c(=O)c2c(nc(N3CCN(c4ccccn4)CC3)n2Cc2ccc(Cl)cc2Cl)n(C)c1=O	–	0.651µM	–	–	–	–
COc1ccc(-c2n[nH]c(C)c2-c2cnn(-c3ccccc3)c2)c(O)c1C	?	?	?	?	–	14.6µM
COc1cc2c(cc1OC)C1=C(C#N)CCC(=O)N1CC2	–	4.61µM	16.4µM	–	–	–
CCOc1ccc(CCn2c(-c3ccco3)nc3ccccc3c2=O)cc1OCC	3.55µM	7.31µM	?	?	?	?
CCC/C(O)=C1\C(=O)CC(c2ccccc2)CC1=NCCc1c(C)[nH]c2ccccc12 (stereo not given)	–	–	–	–	–	–
CC1=CC(C)(C)N(S(=O)(=O)c2ccc(F)cc2)c2ccccc21	?	–	–	?	11µM	21µM
SMILES	HT1080 IDH1KD tx	KB-V1 cytotox	KB-3-1 tox	MCF10A rereplic	HT1080-NT tox	SW480 rereplic
Cc1cc(O)c2c(C)c(CC(=O)N3CCCCC3)c(=O)oc2c1	·	?	–	·	·	·
Cc1ccc(S(=O)(=O)N(C)c2ccc(OCC(=O)Nc3nc4c(ccc5ccccc54)s3)cc2)cc1	–	4.1µM	–	–	–	–
O=c1[nH]c2ccc(Cl)cc2c(-c2ccccc2)c1SC(=S)N1CCOCC1	?	–	–	?	16.4µM	–
CC1CCCN(C(=O)C2CCN(C(=O)Nc3ccccc3)CC2)C1 (stereo not given)	–	–	–	–	–[9.24 µM]	–
CC(C)NC(=O)c1cc(C2CCCCN2C(=O)c2ccccc2)on1 (stereo not given)	–	–	–	·	–	·
CCc1ccc(OCCCC(=O)Nc2cccc(C(=O)O)c2)cc1	–	–	–	–	–	23µM
O=S(=O)(O)c1cccc2cccc(Nc3ccccc3)c12	–	–	–	20.6µM	–	16.4µM
COc1ccc(O)c(/C=N/NC(=S)Nc2cccc(S(=O)(=O)N(C)C)c2)c1	?	4.1µM	–	15µM	–	?
O=C(CSc1nc2ccsc2c(=O)n1-c1ccc(Cl)cc1)NCc1ccc(Cl)cc1	·	–	–	·	·	·
COc1ccc(S(=O)(=O)N2CCN(Cc3cc4c(cc3Br)OCCO4)CC2)cc1	–	14.6µM	–	–	–	–
Cc1cc(S(=O)(=O)N2CCCOC2CNC(=O)C(=O)NCc2ccco2)ccc1F (stereo not given)	–	?	–	8.2µM	–	?
CC1CCN(C(=S)NCCc2ccccc2)CC1	?	23µM	–	–	?	–
C/C(CC(=O)Nc1ccc(N(C)C)cc1)=N\NC(=O)c1ccccc1O	?	–	–	?	21µM	?
CC(C(=O)N1CCc2ccccc21)N1CCc2ccccc2C1 (stereo not given)	–	15µM	–	–	–	–
Cc1cccc(N2CCN(c3nc4ccccc4n4cnnc34)CC2)c1C	–	–	–	?	–	–
COc1ccc(CCNCc2c(C(=O)O)c(C)n(Cc3ccccc3C)c2C)c(OC)c1	·	?	–	·	·	·
COc1ccc(/C=C/C(=O)c2ccncc2)c2ccccc12	?	–	–	12µM	?	?
CN(C)S(=O)(=O)c1cccc(NC(=S)N/N=C/c2ccco2)c1	–	–	–	–	–	–
Clc1ccc(CN2C3=NCCCN3c3ccccc32)cc1	–	–	?	–	?	–
COc1ccc(NS(=O)(=O)c2ccc(C)c(C(=O)OC(C)C(=O)N3CCOCC3)c2)cc1 (stereo not given)	–	–	–	–	–	–
C/C(CC(=O)Nc1ccc(OCc2ccccc2)cc1)=N\NC(=O)C(=O)Nc1ccc(C)c(Cl)c1	?	–	?	10µM	18µM	–
CC(C)(C)CC(=O)N1CCN(Cc2ccc3c(c2)OCO3)CC1	–	–	–	–	–	–[9.22 µM]
COc1cc(OC)c(Nc2c3c(nc4nc(-c5cccs5)nn24)CCCC3)cc1Cl	·	–	–	·	·	·
COc1ccc(CCNC(=O)C(=O)NCC2OCCN2S(=O)(=O)c2ccc(Br)cc2)cc1OC (stereo not given)	–	–	–	–	–	–
